According to the supplement of paper PMC3334620:
In all, about 33,000 sequences were measured (“E-score (-0.5 to 0.5)”: median about -0.016, highest 2% from about 0.3 on). The full list was thinned out, with the highest values kept by preference.

These sequences were tested against T1, Yer184c (UniProt P39961) (assay: PBM E-score (8-mer binding enrichment) (E-score (-0.5 to 0.5)); higher = stronger / more preferred TF binding). Settings: protein concentration: 100 nM; construct: GST-full length.
T1 sequence: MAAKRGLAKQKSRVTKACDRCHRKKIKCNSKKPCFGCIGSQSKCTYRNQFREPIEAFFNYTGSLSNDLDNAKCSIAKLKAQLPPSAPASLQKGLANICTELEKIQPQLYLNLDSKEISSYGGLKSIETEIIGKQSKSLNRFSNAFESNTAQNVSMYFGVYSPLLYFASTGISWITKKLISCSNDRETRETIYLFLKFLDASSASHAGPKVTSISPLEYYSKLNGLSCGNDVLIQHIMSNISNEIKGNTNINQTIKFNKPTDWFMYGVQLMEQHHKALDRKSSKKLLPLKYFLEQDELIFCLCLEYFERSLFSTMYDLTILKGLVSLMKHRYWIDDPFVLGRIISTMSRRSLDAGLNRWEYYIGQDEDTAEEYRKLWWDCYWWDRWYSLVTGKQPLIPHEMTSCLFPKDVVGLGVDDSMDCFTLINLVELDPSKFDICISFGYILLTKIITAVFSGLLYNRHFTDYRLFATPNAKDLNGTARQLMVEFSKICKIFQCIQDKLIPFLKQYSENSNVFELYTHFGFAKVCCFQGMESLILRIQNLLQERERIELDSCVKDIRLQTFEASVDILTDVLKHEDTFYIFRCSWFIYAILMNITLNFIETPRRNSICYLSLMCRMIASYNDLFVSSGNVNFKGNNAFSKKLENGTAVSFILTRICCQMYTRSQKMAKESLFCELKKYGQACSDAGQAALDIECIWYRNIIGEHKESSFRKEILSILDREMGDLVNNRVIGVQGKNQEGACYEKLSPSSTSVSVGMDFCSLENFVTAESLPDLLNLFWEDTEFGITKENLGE
Method: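 Universal 'all 10-mer' protein binding microarrays (Agilent AMADID 015681) probed with GST-tagged S. cerevisiae TFs (full-length or DBD) made by in vitro transcription/translation (PURExpress), about 100-200 nM. Bound TF was detected with fluorescent anti-GST. Each ungapped 8-mer (which stands for itself and its reverse complement) is scored by the PBM enrichment score (E-score), a modified Wilcoxon-Mann-Whitney statistic from -0.5 to +0.5, computed with the Universal PBM Analysis Suite. Scale: above 0.35 generally sequence-specific binding.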

Row | Sequence | PBM E-score
1 | AGCTAGCC | -0.0869
2 | GTCCGAAC | 0.23
3 | CCGGTACG | -0.00725
4 | ATATTTAC | 0.202
5 | GCGGCTGA | -0.0974
6 | GTTGCCCA | -0.0158
7 | AGTATCCA | -0.00531
8 | CTCCGAAC | 0.323
9 | AGGTTAAC | -0.037
10 | CCGTTCCA | 0.0249
11 | GAATCTAC | 0.0543
12 | ACGGAAGA | 0.262
13 | GTTATAAA | 0.0949
14 | CCTCGGAC | 0.17
15 | GCTATGGA | -0.192
16 | AGATTCAC | -0.157
17 | GGGCGGAA | 0.0682
18 | CTAGGAGA | -0.0687
19 | ATGCCGGG | 0.244
20 | CCGAAGAA | 0.345
21 | ATGGAAAA | 0.158
22 | CAGGTCGG | -0.119
23 | GAAAGCTA | 0.00964
24 | CGTCCGGA | 0.323
25 | CTTACTGC | -0.0955

Row | Sequence | PBM E-score
26 | AAAATCCA | -0.0451
27 | ACGGAACC | 0.329
28 | AAGCCGCA | 0.161
29 | AACGCCGC | 0.116
30 | AAGCGTGT | -0.217
31 | ATATAACG | 0.255
32 | AGTTCCAG | -0.101
33 | AGCCGGTG | 0.225
34 | ATCCGAGC | 0.219
35 | ATTTCTCA | 0.099
36 | AGATCCGG | 0.263
37 | TATATATA | 0.424
38 | ATATATAC | 0.317
39 | CGCTAATC | -0.0149
40 | TCCGGCAA | 0.339
41 | CTTTCGGC | 0.201
42 | AAATAAAT | 0.34
43 | ACAGACGG | -0.11
44 | GGGCAACC | -0.121
45 | CATTCGAG | -0.0644
46 | TAGCACGA | 0.0455
47 | ATGTTCCA | 0.016
48 | ACTTCACC | 0.18
49 | ATCGGCAT | 0.267
50 | CGGCTAAA | 0.327

Row | Sequence | PBM E-score
51 | GAGAGGAC | -0.128
52 | GCCGGAGA | 0.29
53 | TACTATGA | 0.142
54 | AAGGTCGG | -0.018
55 | GCCGCGCA | 0.0353
56 | AAAGTTAT | 0.134
57 | ACCGAGCC | 0.221
58 | GACGGCCC | -0.168
59 | CCGAATTA | 0.231
60 | CCCGAATA | 0.196
61 | AGCATTTA | 0.0356
62 | ATCTTCAA | 0.187
63 | GCCCATCC | -0.224
64 | ATACCCAT | -0.0126
65 | AGAGAGAT | 0.0462
66 | ATAGATAT | 0.161
67 | AAAATTAA | 0.168
68 | ATATGAAT | 0.156
69 | AAGCCAAA | 0.0744
70 | CTCGGCTA | 0.352
71 | ACGGCTCG | 0.21
72 | AGAGCCGG | 0.314
73 | ATCCGCGG | 0.359
74 | ACCGGTAA | 0.217
75 | ACCGAGAA | 0.282

Row | Sequence | PBM E-score
76 | AAAACTGC | 0.0178
77 | ACAACGGG | 0.00646
78 | CGCCGAGA | 0.346
79 | GCAACGGA | 0.294
80 | CCGGGTTA | 0.25
81 | TCGGTAAA | 0.296
82 | AATCTGTA | 0.116
83 | CCCTCCGG | 0.1
84 | GCCGGACA | 0.36
85 | CTTCCTGC | -0.314
86 | ACGGTAGA | -0.0773
87 | ATATAACA | 0.309
88 | GCCCGGCC | 0.242
89 | ACCGAACC | 0.0575
90 | GACCGGAA | 0.232
91 | GAAGTACA | 0.0369
92 | AGCTACCA | -0.173
93 | ATGCACCC | -0.147
94 | GACCAAAA | 0.309
95 | ATGAGTAA | 0.0956
96 | AATATTAA | 0.311
97 | CTATTGCC | -0.131
98 | ACGGCCGA | 0.355
99 | AGTTACGA | 0.107
100 | CGGGACCA | -0.098

Row | Sequence | PBM E-score
101 | TAGCCGCA | -0.0301
102 | CTAAAGGC | -0.0965
103 | CCATAGAG | -0.11
104 | TCCGGCCA | 0.218
105 | GGATCGGA | 0.228
106 | ACTTATAA | 0.221
107 | GGACGGAA | 0.0833
108 | CGGATAGA | 0.338
109 | ATCAACTA | 0.178
110 | AGTCCGGA | 0.429
111 | GTTCCACA | -0.0536
112 | ATTTATAA | 0.326
113 | GACGGACA | 0.121
114 | TCGGTAGA | 0.307
115 | ATCGCCGA | 0.365
116 | AAGCCGAC | 0.13
117 | GGCGGCAC | 0.0696
118 | ATCGGATC | 0.298
119 | ATCGGACA | 0.303
120 | GTACTACA | 0.0564
121 | TCGCTGCA | -0.0505
122 | CCGCGGCA | 0.409
123 | GAGTGGCC | -0.0531
124 | ACGGTCCG | 0.161
125 | CCGAACTC | 0.246

Row | Sequence | PBM E-score
126 | CCGCCGTC | -0.00239
127 | GGACCCAC | -0.182
128 | AATTCCCG | 0.272
129 | CTTCGGGC | -0.0555
130 | CACAGAAC | -0.13
131 | AGTAATAT | 0.338
132 | ACCTCGGC | 0.238
133 | AACCGCGG | 0.372
134 | ATCCGGTG | 0.353
135 | ATAATTAA | 0.323
136 | CGGAAATC | 0.315
137 | CTCTCCGA | 0.149
138 | ACGCGGTA | -0.105
139 | AAAGGGCA | -0.226
140 | ATTCCGAC | 0.211
141 | GTGCCAAA | -0.00899
142 | GATGCCGA | 0.319
143 | ACCCGAGG | -0.00171
144 | CGCCGGAA | 0.368
145 | AGCTCGGG | 0.138
146 | CTTTCGGA | 0.286
147 | GTCTCAAC | -0.0423
148 | AGCTCCGA | 0.251
149 | AATACCGG | 0.336
150 | ATGTTCCG | 0.347

Row | Sequence | PBM E-score
151 | ATTGTCCC | -0.0916
152 | AAATCGGG | 0.0884
153 | GCGATCAC | -0.19
154 | CGCCCGCA | -0.0897
155 | CCTTACCG | 0.114
156 | GTCCGAGA | 0.333
157 | ACTAGTGA | -0.172
158 | AACCGGCT | 0.264
159 | CCCCGCGA | -0.0621
160 | ATTCGGAC | 0.349
161 | CCATAGCG | -0.124
162 | CGCCTAAC | -0.0428
163 | ATTTAGAC | 0.121
164 | GTTGCCGA | 0.373
165 | CACCGGGA | 0.152
166 | CGGGAAAG | 0.138
167 | GACCATAA | 0.0623
168 | AAATGCCC | -0.175
169 | GCTAACCA | -0.0625
170 | ACTCGGAC | 0.208
171 | TATAAATA | 0.266
172 | CAATCCGC | 0.095
173 | GCTTTCGA | -0.0696
174 | CATACCAC | 0.0462
175 | CTACCCAC | -0.304

Row | Sequence | PBM E-score
176 | GAACCTCC | -0.0558
177 | CGGATCAA | 0.318
178 | GCGCCGAC | 0.206
179 | ATCCGGTC | 0.214
180 | ATGCTAAA | 0.0332
181 | CAATTAAG | 0.21
182 | GTTCCGAA | 0.369
183 | CCCGGAAG | 0.259
184 | AGATATCC | 0.0863
185 | GCCGAGCC | 0.34
186 | ACTAACGA | 0.00902
187 | CCCGGACC | 0.149
188 | TGATAAAA | 0.178
189 | AATATGCA | -0.0575
190 | TCGGAACA | 0.408
191 | CAGCAAAA | -0.0176
192 | CATCCGCC | 0.0602
193 | AAATATGA | 0.0794
194 | GTATCCCA | -0.0951
195 | ACCGGAAC | 0.398
196 | AACCGGCC | 0.318
197 | CACGGATA | 0.332
198 | ACCGGAAT | 0.233
199 | GGGAGTAA | 0.109
200 | GATAAACC | 0.208

Row | Sequence | PBM E-score
201 | GCTACAGA | -0.185
202 | CAATATTA | 0.133
203 | AAATATCA | 0.124
204 | ACGCTAAA | 0.0442
205 | AACGGGAA | 0.25
206 | CAGGGCTC | -0.226
207 | ATACCCGA | 0.111
208 | CCCCGAGC | -0.0347
209 | ACAGGGGA | -0.249
210 | CTACTGGA | -0.271
211 | ACGGAAGC | 0.274
212 | CCGACTTC | -0.243
213 | CACCGCGG | 0.242
214 | AAATCAAA | 0.13
215 | CGCATTAG | -0.101
216 | TAAATCCA | 0.00272
217 | TCCCCGGA | 0.224
218 | CGTCTACC | 0.0232
219 | GCACCGGC | 0.234
